GLS inhibitor – qHTS for Inhibitors of Glutaminase (GLS); GLS enzymatic activity, qHTS titration; hit rate 0.21% among 410,000; Glutaminase kidney isoform, mitochondrial (Homo sapiens), O94925; Potency, µM (top dose mostly 45.5 µM), for the others: top-dose activity change, negative = inhibition, hits mostly inhibitors; AID 624170, 2012; note: potency is the fitted concentration of half-maximal effect; % is set by controls: 0 for no effect and ±100 for the full control effect
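Two-point fluorescence kinetic (t0, 30 min RT) for hKGA; glutamate detected via glutamate oxidase–HRP–Amplex Red. Substrate: 1 mM L-glutamine solution; buffer 45 mM KH2PO4, pH 8.2.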
KCNH2 3.1 inh – qHTS for Inhibitors of KCHN2 3.1: Mutant qHTS | Potassium voltage-gated channel subfamily H member 2, brain isoform KCNH2 3.1 (human) | U2OS KCNH2 3.1, thallium flux FluxOr; hits give low values | activity change, % (tested at about 1.8 µM) | hit rate 0.95% among 340,000;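 active = maximum activity change below -70%; inconclusive = maximum activity change from -70% to -50%; inactive = maximum activity change above -50%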;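 note: thallium influx rate constant from kinetic fluorescence after stimulation buffer; % is set by controls: 0 for no effect and ±100 for the full control effect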
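Normalized rate constant (relative to positive and negative DMSO controls) derived from a 2 min kinetic fluorescence read after stimulation; U2OS cells expressing the 3.1 isoform via virus at 1.77 x 10^8 /mL.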
GLP1R inv ag – qHTS of GLP-1 Receptor Inverse Agonists (Inhibition Mode); Glucagon-like peptide 1 receptor (Homo sapiens), P43220; hit rate 1.6% among 410,000; AID 624417, 2012; HEK293 GLP-1R CRE-luciferase, luminescence, 24 h; GLP-1R form is constitutively active; Potency, µM (highest dose often 38.3 µM), for the others: at the top dose activity change, negative = inhibition, most hits filed as inhibitors; note: potency is the fitted concentration of half-maximal effect; % is set by controls: 0 for no effect and ±100 for the full control effect; nearly all actives have a fitted effect of over 55% in size
Target sequence (P43220 whole entry, looked up): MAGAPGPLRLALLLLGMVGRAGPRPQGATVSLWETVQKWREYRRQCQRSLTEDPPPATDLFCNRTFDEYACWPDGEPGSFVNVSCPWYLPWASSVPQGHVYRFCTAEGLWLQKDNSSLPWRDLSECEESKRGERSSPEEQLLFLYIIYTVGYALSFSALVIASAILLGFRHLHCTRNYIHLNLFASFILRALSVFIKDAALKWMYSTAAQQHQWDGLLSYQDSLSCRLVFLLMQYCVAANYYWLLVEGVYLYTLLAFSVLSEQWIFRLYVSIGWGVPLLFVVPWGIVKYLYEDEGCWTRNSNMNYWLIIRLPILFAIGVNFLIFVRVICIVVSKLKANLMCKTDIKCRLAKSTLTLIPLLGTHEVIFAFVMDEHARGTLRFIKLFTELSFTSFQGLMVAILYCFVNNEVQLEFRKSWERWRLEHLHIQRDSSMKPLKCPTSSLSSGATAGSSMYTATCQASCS
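Readout was luciferase luminescence, measured 12 min after detection reagent at room temperature. Beforehand, GLP-1R reporter HEK293 cells had sat 12 h, then received compounds for 24 hr at 37 deg C.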
hERG WT inh – qHTS for Inhibitors of KCHN2 3.1: Wildtype qHTS | U2OS, BacMam KCNH2, thallium flux FluxOr; hits give low values | Voltage-gated inwardly rectifying potassium channel KCNH2 (Homo sapiens), Q12809 | activity change, % at 1.84 µM | hit rate 0.37% among 340,000;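 active = maximum activity change below -70%; inconclusive = maximum activity change between -70% and -50%; inactive = maximum activity change above -50%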; note: % is set by controls: 0 for no effect and ±100 for the full control effect
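U2OS cells were transduced with wild-type KCNH2 virus (2.03 x 10^8 / mL) for 4 h at room temperature, then cultured overnight at 37 C. Thallium flux was read with FluxOr dye. Rate constants were normalized to DMSO controls.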
HEK293 tox – qHTS of GLP-1 Receptor Inverse Agonists: Cytotox Screen; HEK293 cAMP-luciferase reporter cells, luminescence, 24 h; Potency, µM (series often up to 38.3 µM), for the others: top-dose activity change, negative = inhibition, most hits filed as inhibitors; hit rate 0.13% among 410,000; AID 624418, 2012;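 note: loss of luciferase light is scored as toxicity; potency is the fitted concentration of half-maximal effect; % is set by controls: 0 for no effect and ±100 for the full control effect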
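MLSMR compounds, 24 hr on cells at 37 deg C/5% CO2; luminescence after luciferase reagent (12 min RT). Inhibition counted as the undesired cytotoxic outcome.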
GLP-1R agonist – qHTS of GLP-1 Receptor Agonists; Glucagon-like peptide 1 receptor (Homo sapiens), P43220; HEK293 GLP-1R CRE-luciferase, luminescence, 4-6 h; cells express a hypersensitive GLP-1R form; Potency, µM (titrated, usually from 45.6 µM), inactives show top-dose activation, hits mostly activators; hit rate 0.007% among 380,000; note: potency is the fitted concentration of half-maximal effect; % of control where 0% means no effect
An asterisk follows results filed as active; i = inactive; ? = inconclusive; . = no result given. The list is not random: actives were taken first. Their share in the collection is about 2.8%. Unless noted, calls come from the whole dose curve; as a rule, active = well fitted curve in the direction sought with a large enough effect; inconclusive = small, poorly fitted or top-dose-only effect, or another doubt; inactive = no such curve, though single readings can be large; an effect the other way counts as inactive or inconclusive.

SMILES	GLS inhibitor	KCNH2 3.1 inh	GLP1R inv ag	hERG WT inh	HEK293 tox	GLP-1R agonist
Brc1ccc(-c2ccc(/C=N/Nc3nc(N4CCOCC4)nc(N4CCOCC4)n3)o2)cc1	4%	-95*	8%	-5	4%	14%
CCOC(=O)c1cc(-c2ccccc2)n(CCCC(=O)Nc2cccc(C)c2)c1C	-12%	.	?	.	1%	.
NC(Cc1ccc(C(F)(F)F)cc1)c1csc(NC(=O)Nc2ccccc2Oc2ccccc2)n1 (configuration not stated)	5%	.	?	.	11µM*	-20%
COc1cccc(C(=O)NC2CC3CCCC(C2)N3Cc2ccc(C)cc2)c1 (configuration not stated)	4%	-71*	?	7	-24%	-2%
CN(C)CCC1Sc2ccccc2Oc2ccccc21 (configuration not stated)	-6%	-3	?	2	?	10%
CCOc1ccccc1C(=O)Nc1cc(Cl)ccc1O	-15%	-7	7.1µM*	9	?	0%
Cc1ccc(CSc2nnc(CCCCCNC(=O)OC(C)(C)C)o2)cc1	-12%	-2	?	-3	16%	21%
O=C(Cn1ccc(NC(=O)OCc2ccccc2)nc1=O)NCc1ccc2[nH]ccc2c1	-2%	?	-16%	-15	2%	7%
COc1ccc(C(c2nnnn2CCc2ccccc2)N2CCN(C)CC2)cc1OC (configuration not stated)	1%	-21	0%	37	-2%	5%
Cc1cc2nc(C)n(CCCNC(=O)Nc3ccc(F)cc3)c2cc1C	-5%	-8	10µM*	5	-19%	1%
C=CCn1c(SCC(=O)Nc2ccc(F)cc2)nc2ccccc2c1=O	-4%	-17	11%	28	-3%	19%
O=S(=O)(c1ccccc1)c1nnn2c1nc(NCc1ccccc1)c1sccc12	-8%	.	1%	.	-2%	.
Cc1ccc(-n2ncc3c(NC4CCCCCC4)ncnc32)cc1Cl	-2%	.	?	.	-3%	.
CCOc1nc(NC(=O)NS(=O)(=O)Oc2cccc(F)c2)nc(-c2ccccc2)n1	6%	.	46%	.	1%	-5%
O=C(NCc1cccc(Br)c1)C1CCCCN1S(=O)(=O)c1ccc(F)cc1 (configuration not stated)	3%	.	?	.	-5%	.
COc1ccccc1N(CC(=O)Nc1ccccc1C(F)(F)F)S(=O)(=O)c1ccc(C)cc1	-5%	.	?	.	4%	-2%
O=C(CC1S/C(=N\S(=O)(=O)c2ccccc2)N(c2ccccc2)C1=O)Nc1ccc(F)cc1 (configuration not stated)	21%	-80*	0%	-29	-4%	-19%
CCOc1ccc(NCc2cccn2-c2nnc(N3CCC(C(=O)NCCCN4C(C)CCCC4C)CC3)s2)cc1 (configuration not stated)	2%	13	?	-228*	?	-1%
CCCOc1cccc(C(=O)N2CCCCC2CCN2CCCCC2)c1 (configuration not stated)	7%	.	-5%	.	-1%	.
O=C(NCc1ccco1)c1cc(S(=O)(=O)N2CCCc3ccccc32)ccc1Cl	-15%	-4	4.5µM*	1	-6%	2%
S=c1[nH]nc(-c2cc(-c3ccccc3)n[nH]2)n1/N=C/C=C/c1ccco1	4µM*	2	123%	-3	5%	0%
Cc1ccc(C)c(S(=O)(=O)NCC(=O)OCC(=O)Nc2sccc2C(N)=O)c1	7%	-6	0%	-3	7%	-12%
COc1cc(CNc2ccc(N3CCOCC3)cc2)ccc1OCC(=O)NC(C)(C)C	46%	-4	10%	5	0%	18%
O=C(/C=C/c1ccc(Cl)cc1Cl)N1CCN(c2ccc([N+](=O)[O-])c(N3CCOCC3)c2)CC1	-14%	-18	1%	-1	?	-1%
Cc1ccc(S(=O)(=O)n2nc(C)cc2C)cc1	-2%	19	5%	9	-4%	0%

Assay outcomes deposited in PubChem BioAssay by National Center for Advancing Translational Sciences (NCATS).
